DT40 TDP1 CPT: qHTS for Inhibitors of human tyrosyl-DNA phosphodiesterase 1 (TDP1): qHTS in cells in presence of CPT | 12% of 420,000 active | Potency, µM (top dose mostly 46.2 µM), inactives show at the highest dose activity change, negative = growth inhibition, usual class: inhibitors | AID 686979, 2013 | chicken DT40 Tdp1-/-;hTDP1 cells + 20 nM CPT, ATP luminescence, 48 h; note: potency is the fitted concentration of half-maximal effect; nearly all actives have a fitted effect of over 55% in size
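Chicken DT40 Tdp1-/- cells stably complemented with human TDP1 were seeded at 400 cells/well in medium containing 20 nM camptothecin, exposed to pin-transferred compounds, and grown at 37 °C for at least 48 hr. Viability was read as ATP luminescence.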
TDP1 cell noCPT: qHTS for Inhibitors of human tyrosyl-DNA phosphodiesterase 1 (TDP1): qHTS in cells in absence of CPT. DT40 Tdp1-/- hTDP1 cells, no CPT, ATP luminescence, 48 h. Potency, µM (doses to about 46.2 µM), inactives show at the top dose activity change, negative = growth inhibition, actives largely listed as inhibitors. 15% of 420,000 active; note: potency is the fitted concentration of half-maximal effect; nearly all actives have a fitted effect of over 55% in size
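No-CPT arm: Tdp1-/-;hTDP1 DT40 cells (400/well) plus compounds, incubated ≥48 hr at 37 °C. Readout CellTiter-Glo luminescence.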
HT1080 IDH1KD tx: qHTS for induction of synthetic lethality in tumor cells producing 2HG: qHTS for the HT-1080-IDH1KD cell line | HT-1080 IDH1 knockdown viability, ATP luminescence, 48 h | Potency, µM (series often up to 46.1 µM), inactives show at the top dose activity, negative = toxicity, most hits filed as cytotoxic | 2% of 360,000 active | AID 686971, 2013;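 note: potency is the fitted concentration of half-maximal effect; 0% = DMSO wells and -100% = cell-free medium wells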
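% activity derives from luminescence (CellTiter-Glo), normalised to DMSO and no-cell wells. HT-1080-IDH1KD cells, 750/well, had 48 h compound exposure at 37 °C.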
HT1080-NT tox: qHTS for induction of synthetic lethality in tumor cells producing 2HG: qHTS for the HT-1080-NT fibrosarcoma cell line | HT-1080-NT fibrosarcoma viability, CellTiter-Glo ATP luminescence, 48 h | Potency, µM (highest dose often 46.1 µM), for inactives: at the highest dose activity, negative = less viability, hits mostly cytotoxic | 1.6% of 360,000 active;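 note: NT is the 2HG producing partner of a matched IDH1 knockdown line; potency is the fitted concentration of half-maximal effect; 0% = DMSO-treated cells and -100% = media-only wells without cells; nearly all actives have a fitted effect of over 55% in size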
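Read-out is CellTiter-Glo luminescence after 10 minutes at room temperature, following 48 hours' compound treatment of HT-1080-NT cells (750 cells/well, RPMI, 5% FBS, 37 degrees C).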
IL-1B inflam inh: qHTS for Inhibitors of Inflammasome Signaling: IL-1-beta AlphaLISA Primary Screen; THP-1 LPS/ATP IL-1B secretion, AlphaLISA, 16 h; hits give low values; activity change, % at 57.5 µM; 4.7% of 360,000 active; in the data active = activity change below about -50%; inconclusive = mostly about -30% to -49%
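THP-1 cells pretreated 1 hr with compounds (up to 57.5 uM final), then stimulated with LPS (250 ng/mL final) plus ATP (1.25 mM final); secreted IL-1B measured by AlphaLISA after 16 hr, decreased signal indicating inhibition.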
An asterisk follows results filed as active; ? = inconclusive; / = not tested or not shown; [ ] = dose if it differs, or a comment. A selection: hits, their analogues and other compounds. The true share with any hit is near 19%. Unless noted, calls come from the whole dose curve; as a rule, active = well fitted curve in the direction sought with a large enough effect; inconclusive = small, poorly fitted or top-dose-only effect, or another doubt; inactive = no such curve, though single readings can be large; an effect the other way counts as inactive or inconclusive. Unless noted, % is set by controls: 0 for no effect and ±100 for the full control effect.

SMILES	DT40 TDP1 CPT	TDP1 cell noCPT	HT1080 IDH1KD tx	HT1080-NT tox	IL-1B inflam inh
Cc1onc(-c2c(F)cccc2Cl)c1C(=O)c1ccccc1O	-28%	?	26µM*	?	-11
Cc1n(CC(O)COC2CCCCC2)c2ccccc2[n+]1C (stereo unspecified)	?	13µM*	1%	10%	11
Cc1cc2c(cc1C)-n1nnnc1C(N(C)CCc1ccccc1)C(=O)N2 (stereo unspecified)	23µM*	15µM*	-7%	-1%	20
CS(=O)(=O)c1nc(S(=O)(=O)c2ccc(Cl)cc2)c(N2CCC(C(N)=O)CC2)s1	?	?	2%	19%	-79*
COc1ccc(S(=O)(=O)N2CCC3(CC2)OCCN3S(=O)(=O)c2ccc(OC)cc2)cc1	?	?	-5%	-2%	-13
O=C(NCc1nnc2n1CCN(Cc1ccc(C(F)(F)F)cc1)CC2)c1cccc(F)c1	18%[9.04 µM]	?	/	/	/
Cc1cc(S(=O)(=O)NC2CCCCC2)ccc1-n1cnnn1	-1%	-27%	7%	14%	31
COc1cc(CN2C[C@@H](CO)O[C@@H](n3cnc4c(NCc5ccco5)ncnc43)C2)cc(OC)c1OC	-13%	-29%	1%	?	8
CC(C)NC(=O)N1CC2(CCN(C(=O)c3ccncc3)CC2)C1	17%	-4%	/	/	/
Cc1ccc(S(=O)(=O)c2nc(S(=O)(=O)c3ccccc3)sc2N2CCN(CCO)CC2)cc1	?	?	-8%	?	-68*
Cc1ccc(NC(=O)C2CCN(c3cc(C)nc4c(-c5ccc(Cl)cc5)c(C)nn34)CC2)c(C)c1	4%	-1%	/	/	/
COc1ccc(CCNc2nc(C)nc3c2oc2ccccc23)cc1OC	3.7µM*	4.1µM*	-19%	-10%	?
Cc1noc(C)c1COc1ccc(C(=O)N2CCN(c3ccccn3)CC2)cc1	-2%	-5%	9%	10%	3
COc1ccc(C)cc1N(C(=O)c1snc(C(N)=O)c1N)C(C(=O)NC1CCCC1)c1ccc(F)cc1 (stereo unspecified)	?	16µM*	-15%	?	-12
O=C(N/N=C/c1ccc(Cl)cc1Cl)c1ccncc1	15%	0%	-1%	2%	-4
Cc1ccc2oc(-c3ccccc3)cc(=O)c2c1	-28%	-17%	/	/	/
CCOC(=O)C1CCN(C(=O)c2[nH]c3ccc(OC)cc3c2C)CC1	-18%	-11%	7%	13%	20
COc1cc2c(cc1NC(=O)c1cncc(Br)c1)oc1ccccc12	-12%	-24%	?	?	10
O=C1N[C@@H](Cc2cn(S(=O)(=O)c3ccccc3)c3ccccc23)C(=O)N[C@H]1Cc1ccccc1	-22%	-13%	-7%	-18%	-5
Cn1nccc1C(=O)Nc1ccc(S(=O)(=O)N2CCCC2)cc1	-2%	-8%	-1%	-2%	13
CCc1ccccc1CC1CN(Cc2ccccc2)Cc2ccccc2N1c1ccc(OC)cc1 (stereo unspecified)	?	12µM*	2%	5%	-12
CC(=O)NN1C(=O)/C(=C\c2ccc(Br)o2)SC1=S	?	16µM*	?	?	-97*
CCN(Cc1ccccc1)C(=O)Cn1c(=O)n(-c2ccc(OC)cc2OC)c(=O)c2c(C)c(C)sc21	?	?	4%	2%	0
COc1ccc([C@@H]2[C@@H]3C(=O)N(C(C)(C)C)C(=O)[C@@H]3[C@]3(C)C(=O)N(c4ccc(C(F)(F)F)cc4)C(=O)N23)cc1	?	16µM*	-1%	8%	-7
Cc1c(Br)c(C(F)(F)F)nn1CC(=O)N(C)C1CCCCC1	-7%	-2%	-12%	5%	12
SMILES	DT40 TDP1 CPT	TDP1 cell noCPT	HT1080 IDH1KD tx	HT1080-NT tox	IL-1B inflam inh
CC(=O)c1cccc(NC(=O)C(C)OC(=O)CCn2c(C)csc2=O)c1 (stereo unspecified)	6%	4%	-1%	16%	-1
Cc1cc(C)nc(N2CCC(CNC(=O)CCc3ccccc3)CC2)n1	?	21µM*	11%	0%	33
CCOC(=O)c1cc(-c2ccc(C)cc2)n(CCC(=O)NCCc2ccc(C)cc2)c1C	?	18µM*	/	/	/
COc1ccccc1-c1ccc2ncnc(NCc3cnc(C)cn3)c2c1	?	18µM*	/	/	/
CC(Sc1nnc(-c2ccncc2)n1C)C(=O)Nc1ccc(N2CCOCC2)cc1 (stereo unspecified)	0%	5%	-6%	-1%	2
C=CCC[C@@H](Cc1ccc(F)cc1)C(=O)OC[C@@H]1CCCN1C(=O)[C@@H](CC=C)CC(=O)N[C@@H](CO)Cc1ccccc1	15µM*	16µM*	-1%	-26%	?
O=C(CN(Cc1ccc(F)cc1)C(=O)CCC(=O)Nc1nccs1)NCc1ccccc1	5%	-19%	-12%	0%	12
CCC(CO)NC1=C([N+](=O)[O-])C(=O)CC(C)(C)C1 (stereo unspecified)	6%	-18%	26%	6%	-8
COc1ccccc1NC(=O)c1c(NC(=O)c2ccco2)sc2c1CCC2	?	?	18%	-1%	-18
COCCNC(=O)c1cccc(OC2CCN(Cc3ccccc3C)CC2)c1	15%	7%	3%	-5%	34
COc1ccc(-c2cccc(NS(=O)(=O)c3cc(C)ccc3OC)c2)nn1	16µM*	23µM*	/	/	/
O=C(C1CCC1)N1CCCc2cc(S(=O)(=O)Nc3ccc(F)cc3)ccc21	?	23µM*	/	/	/
Cc1ccccc1NC(=O)C(=Cc1ccc(C(=O)O)cc1)C(=O)Nc1ccccc1C	9.2µM*	8.2µM*	4.6µM*	6.5µM*	-106*
COc1cccc(COCCN2CCN(S(=O)(=O)c3ccc(C)cc3)CCC2=O)c1	?	?	-14%	1%	-20
Cc1ccc(SC2=C[C@@]3(O)CC[C@@H](O)[C@@](Sc4ccc(C)cc4)(C2=O)[C@H]3O)cc1	23µM*	?	-22%	-27%	-8
CC1CCCC(CC(N)=O)CC1 (stereo unspecified)	14%	9%	10%	-3%	-1
COc1ccc(-c2noc(CN(C)C(=O)c3ccoc3C)n2)cc1OC	-14%	-20%	10%	0%	-9
C(=N\Nc1nc(-c2ccccc2)cs1)/c1cccnc1	13µM*	?	?	?	-21
O=C(Nc1cccc(C(F)(F)F)c1)C1CCN(S(=O)(=O)c2cccc3nsnc23)CC1	23µM*	23µM*	/	/	/

Assay outcomes deposited in PubChem BioAssay by National Center for Advancing Translational Sciences (NCATS).
